Source: PubChem BioAssay AID1851 (National Center for Advancing Translational Sciences (NCATS), 2009)
The whole screen tested about 16,000 compounds, of which about 2,600 (16%) were called active. Inconclusive results (about 20%) are left out. The call rests on the fitted dose curve; in most records, active means well fitted curve in the direction sought with a large enough effect; inconclusive means small, poorly fitted or top-dose-only effect, or effect the other way; inactive means no such curve, though single readings can be large or run the other way. These entries were drawn from the full list.
On the % scale 0 is the no-effect control and ±100 the full control effect.

These molecules were tested against Cytochrome P450 2D6 (Homo sapiens) (UniProt P10635) (assay: Cytochrome panel assay with activity outcomes). Settings: recombinant CYP, pro-luciferin dealkylation, luminescence, p450-cyp2d6; series mostly up to 57.1 µM.
Sequence of Cytochrome P450 2D6 (Homo sapiens) (P10635 whole entry, looked up): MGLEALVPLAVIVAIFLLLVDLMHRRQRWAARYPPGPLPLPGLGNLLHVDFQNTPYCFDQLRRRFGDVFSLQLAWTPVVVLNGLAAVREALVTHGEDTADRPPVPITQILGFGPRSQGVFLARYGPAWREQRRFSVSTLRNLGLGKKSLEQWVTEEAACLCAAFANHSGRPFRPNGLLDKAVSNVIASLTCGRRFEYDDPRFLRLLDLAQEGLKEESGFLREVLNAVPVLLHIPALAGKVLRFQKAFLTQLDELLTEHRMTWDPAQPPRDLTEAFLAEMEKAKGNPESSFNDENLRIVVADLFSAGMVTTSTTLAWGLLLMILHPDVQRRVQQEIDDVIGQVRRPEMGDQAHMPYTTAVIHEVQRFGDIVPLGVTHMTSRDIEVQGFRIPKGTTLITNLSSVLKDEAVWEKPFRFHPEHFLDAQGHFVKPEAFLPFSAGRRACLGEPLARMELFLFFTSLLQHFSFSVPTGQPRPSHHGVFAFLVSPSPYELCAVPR
`CCS(=O)(=O)c1ccc2c(c1)N(S(C)(=O)=O)CC(C(=O)NCCOC)O2` (stereo not given) was tested, and the AC50 was “inactive”.
In the case of `COC(=O)[C@@]1(Cc2ccc(OC)cc2)[C@H]2c3cc(C(=O)N4CCCC4)n(Cc4ccc(Cl)c(C(F)(F)F)c4)c3C[C@H]2CN1C(=O)c1ccccc1`, the AC50 is reported as “inactive”.
With `Cn1cccc1C(=O)N1CCC2(CC1)CCN(c1ncccn1)CC2` the AC50 was “inactive”.
`COC(=O)C1CCN(CC(=O)Nc2sc3c(c2C#N)CCC3)CC1` was tested, and the AC50 was 1.12 µM (active).
With `O=C(O)COC(=O)Cc1ccccc1Nc1c(Cl)cccc1Cl` the AC50 was “inactive”.
With `Cc1c(Cl)c([N+](=O)[O-])nn1CC(=O)Nc1c(C)n(C)n(-c2ccccc2)c1=O` the AC50 was “inactive”.
With `CNc1cnn(-c2ccccc2)c(=O)c1Cl` the AC50 was “inactive”.
`CC(=O)c1cc(CC=C(C)C)c(O)cc1O` was tested, and the AC50 was 14.1 µM (active).
`CC(CC(=O)Nc1ccc(Cl)c([N+](=O)[O-])c1)c1ccccc1` (stereo not given) was tested, and the AC50 was 0.447 µM (active).
In the case of `CC(=O)N[C@H](Cc1ccc(O)cc1)C(=O)O`, the activity, negative = inhibition is reported as -3.43% [at 11.4 µM] (inactive).
For `CC(C)=CCC/C(C)=C/CO/N=C1/C[C@@H](O)[C@@H](O)[C@@H]2[C@@H]3C(=O)N(Cc4ccc5c(c4)OCO5)C(=O)[C@H]3CC[C@@H]12`, the activity, negative = inhibition was -7.94% [at 11.4 µM] (inactive).
`CN(C)c1ccc(/C=C2/C(=O)N(c3ccc([N+](=O)[O-])cc3)N=C2N2CCOCC2)cc1` was tested, and the AC50 was “inactive”.
`COc1cccc(Nc2ncc3nc(-c4cc(F)cc(F)c4)c(=O)n(CCC#N)c3n2)c1` was tested, and the AC50 was “inactive”.
`COc1ccc(C2C(C#N)=C(N)N(Nc3ccccc3)C3=C2C(=O)CC(C)(C)C3)cc1C` (stereo not given) was tested, and the AC50 was “inactive”.
For `COC(=O)CSc1ccc(C#N)c(SCC(=O)OC)c1`, the AC50 was “inactive”.
`O=C(COc1ccc(Br)cc1)Nc1ccc([N+](=O)[O-])cn1` was tested, and the AC50 was “inactive”.
In the case of `CCCCNc1nc(-c2ccccc2)c(C(=O)OCC)cc1C#N`, the AC50 is reported as “inactive”.
For `Cc1cc(C=O)c(C)n1-c1ccc(N2CCCCC2)c([N+](=O)[O-])c1`, the AC50 was “inactive”.
With `N#Cc1c(-c2ccc(Cl)cc2)nc2n(c1=O)CCCS2` the AC50 was “inactive”.
`CCN(CC)c1ncnc2c1sc1nc(C)cc(C)c12` was tested, and the AC50 was “inactive”.
With `O=C(c1ccco1)N1CCN(C(=O)c2nn3cccnc3c2Cl)CC1` the AC50 was “inactive”.
With `O=C(Nc1ccc(S(=O)(=O)N2CCCC2)cc1)c1ccc(CN2CCOCC2)cc1` the AC50 was 5.01 µM (active).
`CCNc1ncc2nc(-c3ccccc3)c(=O)n(CCOC)c2n1` was tested, and the AC50 was 3.16 µM (active).
In the case of `O=C(c1ccc2c(c1)N(Cc1ccccc1)C(=O)CS2)N1CCOCC1`, the AC50 is reported as “inactive”.
With `Nc1ccc(CCNc2ncnc3c2ncn3[C@@H]2O[C@@H](CO)[C@H](O)[C@@H]2O)cc1` the AC50 was “inactive”.
In the case of `Cc1cccc(C)c1NC(=O)C[N+](C)(C)C`, the AC50 is reported as “inactive”.
`CCN(Cc1ccncc1)C(=O)[C@@H](CO)c1ccccc1` was tested, and the AC50 was “inactive”.
For `COc1ccc(CCNC(=O)CC(NS(=O)(=O)c2ccc(NC(C)=O)cc2)C(C)C)cc1OC` (stereo not given), the AC50 was “inactive”.
With `COc1ccc(C(=O)Nc2ccc(F)cc2F)cc1OC` the AC50 was “inactive”.
In the case of `NC(=O)OCC(COC(N)=O)c1ccccc1`, the AC50 is reported as 0.794 µM (active).
